Structures are written as SMILES. Compounds without any hit were thinned out: in the full panel of roughly 83,000, 20% have a hit.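 48-hour exposure, single concentration, 96-well plates; percent growth endpoint where 0 means no net growth. Active: below 10.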 A number with no mark means an inactive call. The source made the active and inactive calls.

This is an account of results in PubChem BioAssay (NCI).

Test systems include HCT-15 colon; HT29 colon; SNB-19 CNS; U251 CNS; PC-3 prostate; SK-MEL-5 melanoma; UACC-62 melanoma; LOX IMVI melanoma; SK-MEL-28 melanoma; SK-MEL-2 melanoma; SN12C renal; UO-31 renal; TK-10 renal; ACHN renal; CAKI-1 renal; A498 renal; CCRF-CEM leukemia; MOLT-4 leukemia; EKVX NSCLC.
Holding throughout (test): NCI-60 one-dose screen, 48 h (100 = growth as untreated, 0 = no growth, -100 = all killed)
Common to all, as to conditions: 10 µM unless noted

Consider `Cc1ccc2nc(-c3cc4c([nH]c5ccccc54)c(-c4ccc(F)c(F)c4)n3)[nH]c2c1`, for which the growth with HCT-15 colon was 32.7%; in the test with HT29 colon, 18.7%; in the test on SNB-19 CNS it was 112%; in the test with U251 CNS, 64%; in the test with PC-3 prostate, 72.6%; with SK-MEL-5 melanoma, 61.1%. In addition, the growth in the test on UACC-62 melanoma was 90.4%; with LOX IMVI melanoma, 11.7%; in the test with SK-MEL-28 melanoma, 101%; in the test on SK-MEL-2 melanoma it was 94%; with SN12C renal, 81.8%; in the test with UO-31 renal it was 65.4%. Besides, the growth with TK-10 renal was 117%; with ACHN renal, 85.9%; in the test on CAKI-1 renal, 93.6%; with A498 renal, 106%; in the test with CCRF-CEM leukemia, 16.8%; in the test on MOLT-4 leukemia, 35.4%.

`COc1cc(-c2nn(-c3cccc(NC(=O)Nc4cccc(C(F)(F)F)c4)c3)cc2-c2ccncc2)ccc1Cl`: the growth is 5.28% (active) with HCT-15 colon; -64% (active) in the test on HT29 colon; 23.5% in the test with SNB-19 CNS; -82.2% (active) in the test with U251 CNS; -23% (active) in the test on PC-3 prostate; -97.8% (active) in the test with SK-MEL-5 melanoma. Further, the growth with UACC-62 melanoma was -76.1% (active); with LOX IMVI melanoma, -64.2% (active); with SK-MEL-28 melanoma, -18.6% (active); in the test on SK-MEL-2 melanoma it was -71.2% (active); with SN12C renal, 7.22% (active); in the test on UO-31 renal, 7.94% (active). Further, the growth is 2.65% (active) in the test with TK-10 renal; 6.54% (active) in the test on ACHN renal; 11.5% in the test on CAKI-1 renal; -5.17% (active) with A498 renal; -9.68% (active) in the test on CCRF-CEM leukemia; -26.3% (active) in the test on MOLT-4 leukemia.

Regarding `O=S(=O)(c1ccc(OCCO)cc1)c1ccc(OCCO)cc1`, the growth in the test on HCT-15 colon was 99%; with HT29 colon, 97.6%; in the test on SNB-19 CNS, 108%; with U251 CNS, 93.2%; with PC-3 prostate, 85%; in the test with SK-MEL-5 melanoma it was 89.7%. Moreover, the growth in the test on UACC-62 melanoma is 101%; in the test on LOX IMVI melanoma it was 105%; with SK-MEL-28 melanoma it was 79%; in the test with EKVX NSCLC, 108%; in the test with SN12C renal, 106%; in the test with UO-31 renal, 80.6%. For the same compound, the growth in the test on TK-10 renal is 94.6%; with ACHN renal, 102%; in the test with CAKI-1 renal, 98.9%; in the test on A498 renal it was 107%; with CCRF-CEM leukemia it was -21.9% (active); in the test on MOLT-4 leukemia, 83.2%.

In the case of `COc1cc(Nc2ncccc2C(=O)NCc2cn(Cc3cccc(Oc4ccccc4)c3)nn2)cc(OC)c1`, the growth in the test on HCT-15 colon was 32.9%; with HT29 colon, 8.47% (active); in the test with SNB-19 CNS, 59.9%; in the test on U251 CNS, 34.7%; with PC-3 prostate it was 57.2%; in the test on SK-MEL-5 melanoma, 19.5%. Moreover, the growth in the test with UACC-62 melanoma is 32.7%; in the test on LOX IMVI melanoma it was 43.6%; in the test with SK-MEL-28 melanoma it was 67%; with EKVX NSCLC, 46.2%; in the test with SN12C renal, 42.9%; with UO-31 renal, 49.8%. For the same compound, the growth with TK-10 renal is 70.4%; in the test with ACHN renal, 53.6%; in the test with CAKI-1 renal it was 36.9%; in the test with A498 renal, 24.2%.

Turning to `COc1ccc(Nc2ncccc2C(=O)NCc2cn(Cc3cccc(Oc4ccccc4)c3)nn2)c(OC)c1`, the growth in the test on HCT-15 colon is 26.1%; in the test on HT29 colon it was 3.15% (active); in the test on SNB-19 CNS, 44.5%; in the test with U251 CNS, 30.2%; with PC-3 prostate it was 43.9%; in the test with SK-MEL-5 melanoma, 23%. Besides, the growth with UACC-62 melanoma was 33.9%; in the test with LOX IMVI melanoma, 48.4%; in the test on SK-MEL-28 melanoma, 61.8%; in the test on EKVX NSCLC, 46.5%; in the test on SN12C renal it was 33.7%; in the test with UO-31 renal, 48%. In addition, the growth was 64.5% with TK-10 renal; 48% in the test with ACHN renal; 44.8% in the test with CAKI-1 renal; -3.05% (active) in the test on A498 renal; 40% in the test with MOLT-4 leukemia.

Consider `COc1ccc(C2C=C(c3ccc(Cl)cc3)N=C3SC=C(C)N32)c(Br)c1` (stereo not drawn), for which the growth with HCT-15 colon was 25.4%; in the test with HT29 colon it was 4.51% (active); in the test on SNB-19 CNS, 78.2%; in the test on U251 CNS it was 49.7%; in the test with PC-3 prostate, 60.7%; with SK-MEL-5 melanoma, 48.9%. Also, the growth with UACC-62 melanoma was 58.1%; in the test with LOX IMVI melanoma it was 16.7%; in the test on SK-MEL-28 melanoma it was 38.4%; with SK-MEL-2 melanoma, 68.3%; in the test on SN12C renal it was 46.4%; with UO-31 renal, 40.7%. Also, the growth in the test on TK-10 renal was 65.2%; with ACHN renal it was 53%; in the test with CAKI-1 renal it was 49.9%; in the test on A498 renal, 90.2%; in the test on MOLT-4 leukemia, 29.5%.

`COc1ccc(C2C=C(c3ccc(OC)c(OC)c3)N=C3SC=C(C)N32)c(Br)c1` (stereo not drawn): the growth in the test on HCT-15 colon was 92.8%; with HT29 colon it was 107%; in the test on SNB-19 CNS, 110%; in the test on U251 CNS, 96.3%; in the test on PC-3 prostate it was 103%; in the test with SK-MEL-5 melanoma, 100%. The growth in the test with UACC-62 melanoma was 106%; in the test with LOX IMVI melanoma, 109%; in the test on SK-MEL-28 melanoma it was 110%; in the test on SK-MEL-2 melanoma, 101%; in the test on SN12C renal, 108%; in the test with UO-31 renal it was 94.8%. In addition, the growth in the test on TK-10 renal was 107%; in the test on ACHN renal, 95%; in the test with A498 renal, 115%; with CCRF-CEM leukemia, 101%; in the test with MOLT-4 leukemia, 84%.

Take `COc1ccc(-c2c(N)n[nH]c2-c2cc3c(c(OC)c2OC)OCO3)cc1`: the growth with HCT-15 colon was 101%; in the test on HT29 colon, 103%; in the test on SNB-19 CNS it was 104%; with U251 CNS, 94.1%; in the test on PC-3 prostate, 101%; in the test with SK-MEL-5 melanoma it was 110%. For the same compound, the growth with UACC-62 melanoma was 82.9%; in the test with LOX IMVI melanoma it was 95%; in the test on SK-MEL-28 melanoma, 104%; with EKVX NSCLC, 92.4%; in the test with SN12C renal it was 92.5%; with UO-31 renal it was 84%. Further, the growth is 101% in the test on TK-10 renal; 96.9% in the test on ACHN renal; 94.4% with CAKI-1 renal; 75.7% in the test on A498 renal; 96.5% in the test with MOLT-4 leukemia.
